# Results filed as inconclusive are left out. A number with no mark means an inactive call. Activity calls are given as the source filed them. Calls follow the shape of the dose curve; as a rule, active = well fitted inhibition curve with a large enough effect; inconclusive = small, poorly fitted or top-dose-only effect; inactive = flat fitted curve, though single readings scatter. Where a SMILES comes first, the peptide text is derived from it.
# Target: Glutathione peroxidase 1 (Homo sapiens) (UniProt P07203)
# Sequence (P07203 whole entry, looked up): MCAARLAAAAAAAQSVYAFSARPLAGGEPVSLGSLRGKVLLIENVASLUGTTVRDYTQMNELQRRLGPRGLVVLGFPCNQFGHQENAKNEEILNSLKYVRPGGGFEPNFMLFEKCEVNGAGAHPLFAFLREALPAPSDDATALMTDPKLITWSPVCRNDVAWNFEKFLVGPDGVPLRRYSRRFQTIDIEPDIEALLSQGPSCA
# Test: Primary qHTS Assay for Inhibitors of Recombinant Selenoprotein Glutathione Peroxidase 1 (GPX1) (AID 1845191); also: nearly all actives have a fitted effect of over 65% in size
# Settings: recombinant GPX1, GR-coupled NADPH fluorescence, 15 min; series mostly up to 27.7 µM; activity, negative = inhibition: at the top concentration
# Procedure, shortened: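 GPX1 10 nM, GR 100 nM, GSH 1 mM, NADPH 0.5 mM, CHP 0.5 mM (final). 30-min cpd preincubation, RT. Ex340/Em450 read t=0, t=15 min.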
# % is scaled to controls: 0 for no effect and ±100 for the full control effect.
Compound,"activity, negative = inhibition",outcome
CC[C@@H]1C(=O)O[C@]23C=C[C@@H]4C(C(=O)OC)=CO[C@H](O[C@@H]12)[C@@H]43,-19.4% [at 48.8 µM],–
C=C1CC[C@]2(C(=O)O[C@@H]3O[C@H](CO)[C@@H](O)[C@H](O)[C@H]3O)CC[C@]3(C)C(=CCC4[C@@]5(C)C[C@H](O)[C@@H](O[C@@H]6O[C@H](C(=O)O)[C@@H](O)[C@H](O)[C@H]6O)[C@](C)(C=O)C5CC[C@]43C)C2C1 (some centres undefined),1.26% [at 15.3 µM],–
C[C@@H]1O[C@@H](O[C@H]2[C@H](O)[C@@H](O)[C@H](OC(=O)[C@]34CCC(C)(C)C[C@H]3C3=CCC5[C@@]6(C)CC[C@H](O[C@@H]7O[C@H](C(=O)O)[C@@H](O)[C@H](O)[C@H]7O)C(C)(C)C6CC[C@@]5(C)[C@]3(C)CC4)O[C@@H]2CO)[C@H](O)[C@H](O)[C@H]1O (some centres undefined),2.55% [at 15.3 µM],–
CC(=O)C1CCC(=O)N1Cc1ccccc1 (centres undefined),-13.4% [at 48.8 µM],–
H-DPPDPDRFYGMM-NH2,-3.64% [at 15.3 µM],–
C[C@@H]1O[C@@H](O[C@H]2[C@H](O)[C@@H](O)[C@H](OC[C@H]3O[C@@H](OC(=O)[C@]45CCC(C)(C)C[C@H]4C4=CCC6[C@@]7(C)C[C@@H](O)[C@H](O)[C@@](C)(CO)C7[C@H](O)C[C@@]6(C)[C@]4(C)CC5)[C@H](O)[C@@H](O)[C@@H]3O)O[C@@H]2CO)[C@H](O)[C@H](O)[C@H]1O (some centres undefined),2.07% [at 15.3 µM],–
COc1cccc(Cn2ncc3c4sc(S(C)=O)cc4n(C)c3c2=O)c1 (centres undefined),4.05% [at 48.8 µM],–
CCCC1=CC2=C(CO1)C(=O)C(C)(O)C(OC(=O)c1c(C)cc(OC)cc1O)C2 (centres undefined),-3.4%,–
CO[C@H]1c2cc(C(C)C)c(O)c(O)c2[C@@]23CCCC(C)(C)C2[C@@H]1OC3=O (some centres undefined),–,inactive
C=C1CCC2C(C)(C)CC(O)CC2(C)C1CCC(C)CCOC(=O)CCC(=O)O (centres undefined),-11.9%,–
CC(=O)O[C@@H](C[C@@H]1C=C(C)C(=O)O1)[C@H](C)[C@H]1CCC2[C@@]3(C)CC[C@H](O[C@@H]4O[C@H](CO)[C@@H](O)[C@H](O)[C@H]4O[C@@H]4O[C@@H](C)[C@H](O)[C@@H](O)[C@H]4O)C(C)(C)C3CC[C@@]2(C)[C@@]12COC(=O)C2 (some centres undefined),-2.72% [at 15.3 µM],–
CC1CC2(O)OC(=O)C3=C2C(CCC3)[C@@]12C[C@@H](c1ccoc1)OC2=O (some centres undefined),-3.84%,–
COc1cc(C(=O)OCC2=CCC3C(C(=O)O)=COC(O[C@@H]4O[C@H](CO)[C@@H](O)[C@H](O)[C@H]4O)C23)ccc1O (some centres undefined),-5.74%,–
CC(=O)O[C@H]1[C@H](O[C@H]2CC[C@]34C[C@]35CC[C@]3(C)[C@@H]([C@@]6(C)CC[C@@H](C(C)(C)O)O6)[C@@H](O)C[C@@]3(C)[C@@H]5C[C@H](O[C@@H]3O[C@H](CO)[C@@H](O)[C@H](O)[C@H]3O)[C@H]4C2(C)C)OC[C@@H](OC(C)=O)[C@@H]1O,–,inactive [at 48.8 µM]
CC(C)[C@@H](C(=O)O)N1Cc2c(cc(O)c3c2O[C@]2(C3)[C@H](C)CCC3C(C)(C)[C@H](O)[C@H](O)C[C@@]32C)C1=O (some centres undefined),-0.884%,–
C/C=C/C=C/[C@@H]1O[C@](O)([C@H](CC)C(=O)NC/C=C/C=C(\C)[C@@H](OC)[C@@H](C)[C@@H]2O[C@H](/C=C/C=C/C=C(\C)C(=O)c3c(O)ccn(C)c3=O)[C@H](O)[C@@H]2O)[C@H](O)[C@H](O)C1(C)C,–,inactive [at 15.3 µM]
CCCCC(=O)N1c2ccccc2NC2=C(C(=O)CCC2)C1c1ccccc1Cl (centres undefined),–,inactive [at 48.8 µM]
CC(C)(O)C(O)C(=O)OCc1ccc(O[C@@H]2O[C@H](CO)[C@@H](O)[C@H](O)[C@H]2O)cc1 (some centres undefined),–,inactive
COc1cc(C)c(C(=O)NC2C(C)OC(OC3CCC(C)C4C3C=C(C)C3/C(C)=C\CC/C(C)=C/C5(C)C=C(C(=O)O)C(C)CC56OC(=O)/C(=C(\O)C34C)C6=O)C(O)C2(C)O)c(O)c1 (centres undefined),–,inactive [at 15.3 µM]
CC1=C2C[C@@]3(C)[C@@H](CCC[C@@H]3C)C[C@@]2(O)OC1=O,-8.79% [at 48.8 µM],–

Compound,"activity, negative = inhibition",outcome
C/C=C1/CC2C(=O)Nc3cc(O)c(OC)cc3C(=O)N2C1 (centres undefined),–,inactive
CC(=O)NC(Cc1ccccc1)C(=O)NC(C(=O)O)C(C)C (stereo not drawn) (Ac-Phe-Val-OH; configuration not given here),-6.76% [at 48.8 µM],–
COc1ccc(C2(O)c3ccccc3NC(=O)C2OC)cc1 (centres undefined),-12.4% [at 48.8 µM],–
Cc1oc(S(=O)(=O)N2CCCCC2)cc1NC(=O)Nc1ccccc1,-12.1% [at 48.8 µM],–
O=C(/C=C/c1ccc(O)cc1)OC[C@H]1O[C@@H](O/C(=C\c2ccccc2)C(=O)O)[C@H](O)[C@@H](O)[C@@H]1O,–,inactive
COC(=O)C1=CO[C@@H](O[C@@H]2O[C@H](CO)[C@@H](O)[C@H](O)[C@H]2O)/C(=C\CO)[C@@H]1CC(=O)OCCc1ccc(O)cc1,–,inactive
C=CC(C)(C)C12Nc3c(ccc4c3OC(C)(C)C=C4)C1(O)CC1C(=O)N3CCCC3C(=O)N12 (centres undefined),-8.69%,–
CC(=O)O[C@@H]1[C@H](O[C@@H]2OC[C@](O)(CO)[C@H]2O)[C@@H](O[C@@H]2O[C@@H](C)[C@H](O)[C@@H](O[C@@H]3O[C@H](CO)[C@@H](O)[C@H](O)[C@H]3O)[C@H]2O)[C@H](OC(=O)[C@]23CCC(C)(C)C[C@H]2C2=CCC4[C@@]5(C)C[C@H](O)[C@H](O[C@@H]6O[C@H](C(=O)O)[C@@H](O)[C@H](O)[C@H]6O)[C@@](C)(C(=O)O)C5CC[C@@]4(C)[C@]2(C)CC3)O[C@@H]1C (some centres undefined),–,inactive [at 9.52 µM]
COc1ccc(CC(NC(C)=O)C(=O)O)cc1 (centres undefined),-13.7% [at 48.8 µM],–
COC1CC(O[C@H]2CC[C@@]3(C)C(=CC[C@]4(O)C3[C@H](O)[C@@H](O)[C@]3(C)[C@@H]([C@H](C)O)CC[C@@]34O)C2)OC(C)C1OC1CC(OC)C(OC2CC(OC)C(OC3OC(C)C(OC4OC(CO)C(O)C(O)C4O)C(OC)C3O)C(C)O2)C(C)O1 (some centres undefined),-11.6% [at 15.3 µM],–
C=CC(C)(O)CC/C=C(\C)C(=O)O[C@@H]1[C@@H](O)[C@H](OC(C)(C=C)CC/C=C(\C)C(=O)O)O[C@H](CO)[C@H]1OC(=O)/C(C)=C/CCC(C)(O)C=C (some centres undefined),–,inactive [at 15.3 µM]
CC(=O)O[C@@H]1C=C2[C@H](CC[C@@]3(C)[C@@]2(O)CC[C@H]2Cc4c([nH]c5ccccc45)[C@@]23C)O[C@@H]1C(C)(C)O,–,inactive
O=C(OC[C@H]1O[C@@H](Oc2ccccc2CO)[C@H](O)[C@@H](O)[C@@H]1O)c1ccccc1,-8.49%,–
CC1(C)CC[C@]2(C(=O)O[C@@H]3O[C@H](CO[C@@H]4O[C@H](CO)[C@@H](O)[C@H](O)[C@H]4O)[C@@H](O)[C@H](O[C@@H]4O[C@H](CO)[C@@H](O)[C@H](O)[C@H]4O)[C@H]3O)[C@H](O)C[C@]3(C)C(=CCC4[C@@]5(C)CC[C@H](O[C@@H]6OC[C@@H](O)[C@H](O)[C@H]6O)[C@@](C)(C(=O)O)C5CC[C@]43C)[C@@H]2C1 (some centres undefined),0.407% [at 15.3 µM],–
C=C1CC[C@@]2(OC1)O[C@H]1CC3[C@@H]4CC=C5C[C@H](O[C@H]6OC[C@@H](O)C(O)[C@@H]6O[C@@H]6O[C@@H](C)[C@H](O)[C@@H](O[C@@H]7O[C@H](CO)[C@@H](O)[C@H](O)[C@H]7O)[C@H]6O)C[C@@H](O)[C@]5(C)C4CC[C@]3(C)[C@H]1[C@@H]2C (some centres undefined),-9.14% [at 15.3 µM],–
O=C(OC[C@H]1O[C@@H](Oc2ccccc2COC(=O)C2(O)C=CCCC2O)[C@H](O)[C@@H](O)[C@@H]1O)c1ccccc1 (some centres undefined),-16.1%,–
CNC(C)C(=O)NC(C(=O)N1CCCC1C(=O)Nc1cccc2ncccc12)C(C)C (centres undefined),3.22% [at 48.8 µM],–
CC1(C)CC[C@]2(C(=O)O[C@@H]3O[C@H](CO[C@@H]4O[C@H](CO)[C@@H](O)[C@H](O)[C@H]4O)[C@@H](O)[C@H](O[C@@H]4O[C@H](CO)[C@@H](O)[C@H](O)[C@H]4O)[C@H]3O)CC[C@]3(C)C(=CCC4[C@@]5(C)CC[C@H](O[C@@H]6OC[C@@H](O)[C@H](O)[C@H]6O)[C@@](C)(C(=O)O)C5CC[C@]43C)[C@@H]2C1 (some centres undefined),–,inactive [at 15.3 µM]
O=C(O)CC/C=C\C[C@H]1CO[C@@H](c2ccccc2Cl)O[C@H]1c1ccccc1O,–,inactive [at 48.8 µM]
